How the values were obtained:
Test in all cases: protein binding microarray; high values mean tight binding
Conditions in all cases: dsDNA, one strand shown
RELARELA (p65 homodimer) = RELARELA (p65 homodimer) (Homo sapiens, UniProt Q04206 1-307)
p50p50 homodimer = p50p50 homodimer (Homo sapiens, UniProt P19838 7-356)
p52p52 homodimer = target: T1, p52p52 homodimer (Homo sapiens, UniProt Q00653 4-332)
T1 sequence: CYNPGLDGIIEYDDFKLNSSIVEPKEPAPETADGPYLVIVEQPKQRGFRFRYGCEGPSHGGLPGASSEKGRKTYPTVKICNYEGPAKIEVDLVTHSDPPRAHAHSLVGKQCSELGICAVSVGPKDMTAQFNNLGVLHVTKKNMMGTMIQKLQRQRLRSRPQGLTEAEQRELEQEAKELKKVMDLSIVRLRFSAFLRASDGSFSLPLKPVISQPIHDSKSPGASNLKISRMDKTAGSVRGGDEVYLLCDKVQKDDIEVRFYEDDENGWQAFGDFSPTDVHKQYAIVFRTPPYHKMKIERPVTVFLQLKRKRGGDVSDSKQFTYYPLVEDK

[1] = target: RELA (p65) subunit of heterodimer;p50 subunit (Homo sapiens;Homo sapiens, UniProt Q04206;P19838 1-307;7-356)
Chain of RELA (p65) subunit of heterodimer;p50 subunit (Q04206 1-307, chain 1 of 2): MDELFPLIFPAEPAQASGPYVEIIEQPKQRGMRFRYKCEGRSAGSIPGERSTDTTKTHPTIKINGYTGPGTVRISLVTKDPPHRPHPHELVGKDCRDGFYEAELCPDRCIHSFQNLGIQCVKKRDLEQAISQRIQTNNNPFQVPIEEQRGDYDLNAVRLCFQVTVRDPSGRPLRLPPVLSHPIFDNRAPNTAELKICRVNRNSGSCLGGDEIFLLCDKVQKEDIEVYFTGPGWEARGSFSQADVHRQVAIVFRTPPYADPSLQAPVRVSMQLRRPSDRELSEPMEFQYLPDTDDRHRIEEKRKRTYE
Chain of RELA (p65) subunit of heterodimer;p50 subunit (P19838 7-356, chain 2 of 2): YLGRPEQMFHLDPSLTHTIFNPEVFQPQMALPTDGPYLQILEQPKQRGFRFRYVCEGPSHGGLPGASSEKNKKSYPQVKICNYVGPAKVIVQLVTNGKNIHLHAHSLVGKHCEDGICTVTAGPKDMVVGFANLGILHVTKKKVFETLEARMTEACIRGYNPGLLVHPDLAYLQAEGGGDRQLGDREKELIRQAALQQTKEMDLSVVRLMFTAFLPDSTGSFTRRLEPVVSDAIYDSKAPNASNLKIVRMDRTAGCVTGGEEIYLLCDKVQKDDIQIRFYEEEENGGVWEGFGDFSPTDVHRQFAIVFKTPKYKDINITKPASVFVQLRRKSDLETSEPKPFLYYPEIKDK

[2] = target: RELA (p65) subunit of heterodimer;p52 subunit (Homo sapiens;Homo sapiens, UniProt Q04206;Q00653 1-307;4-332)
RELB subunit;p50 subunit = RELB subunit;p50 subunit (Homo sapiens;Homo sapiens, UniProt Q01201;P19838 120-401;7-356)
RELB subunit;p52 subunit = target: T2, RELB subunit;p52 subunit (Homo sapiens;Homo sapiens, UniProt Q01201;Q00653 120-401;4-332)
T2 sequence 1: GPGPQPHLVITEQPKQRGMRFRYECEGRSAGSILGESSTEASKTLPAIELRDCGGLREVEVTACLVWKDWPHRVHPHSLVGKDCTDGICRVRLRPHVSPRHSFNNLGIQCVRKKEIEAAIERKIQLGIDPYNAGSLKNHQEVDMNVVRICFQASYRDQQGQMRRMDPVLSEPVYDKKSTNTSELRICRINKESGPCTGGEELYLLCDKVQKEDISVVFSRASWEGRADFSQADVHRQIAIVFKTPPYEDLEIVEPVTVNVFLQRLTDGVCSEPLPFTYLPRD
T2 sequence 2: T1 sequence

[3] = target: C-Rel subunit;p50 subunit (Homo sapiens;Homo sapiens, UniProt Q04864;P19838 1-285;7-356)
[4] = target: T3, C-Rel subunit;p52 subunit (Homo sapiens;Homo sapiens, UniProt Q04864;Q00653 1-285;4-332)
T3 sequence 1: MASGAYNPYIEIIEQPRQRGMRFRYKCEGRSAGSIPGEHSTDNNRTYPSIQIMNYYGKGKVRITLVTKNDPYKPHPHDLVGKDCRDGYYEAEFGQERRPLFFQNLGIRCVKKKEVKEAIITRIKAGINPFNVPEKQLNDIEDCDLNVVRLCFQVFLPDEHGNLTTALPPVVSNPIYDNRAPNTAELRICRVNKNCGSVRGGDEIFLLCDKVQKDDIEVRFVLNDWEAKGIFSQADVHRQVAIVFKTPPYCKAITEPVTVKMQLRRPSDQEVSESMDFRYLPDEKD
T3 sequence 2: T1 sequence

Chain of p50p50 homodimer (P19838 7-356): as the sequence (P19838 7-356, chain 2 of 2) above
Chain of RELARELA (p65 homodimer) (Q04206 1-307): as the sequence (Q04206 1-307, chain 1 of 2) above

Sequence | binding signal (RELARELA (p65 homodimer)) [z-score] | binding signal (p50p50 homodimer) [z-score] | binding signal (p52p52 homodimer) [z-score] | binding signal [1] [z-score] | binding signal [2] [z-score] | binding signal (RELB subunit;p50 subunit) [z-score] | binding signal (RELB subunit;p52 subunit) [z-score] | binding signal [3] [z-score] | binding signal [4] [z-score]
AGGTTCGCCCT | -0.645 | -1.28 | -0.726 | -0.876 | -0.838 | -0.727 | -0.728 | -1.03 | -0.838
GAGAAAGTCCC | 1.97 | 1.14 | 1.91 | 1.51 | 1.47 | 1.81 | 1.7 | 1.39 | 1.69
GGAAATCCCCT | 3.63 | 1.5 | 3.23 | 3.21 | 3.34 | 2.45 | 3.27 | 3.04 | 3.88
AAGTTCACCCC | -0.0981 | 0.184 | 0.0438 | -0.0301 | -0.0961 | 0.292 | 0.317 | 0.451 | 0.174
GAAGTAATCCT | -0.663 | -1.65 | -0.468 | -1 | -0.977 | -1.16 | -0.928 | -1.23 | -0.892
CAAGGTACCCT | -0.567 | -0.267 | -0.0886 | -0.499 | -0.317 | -0.0446 | -0.391 | -0.833 | -0.57
AGATAAGCCCT | -0.464 | -1.05 | -0.697 | -0.764 | -0.927 | -1.1 | -0.798 | -0.985 | -0.712
CGAAGTTCCCT | 0.618 | 0.819 | 0.347 | 0.834 | 0.752 | 0.603 | 0.672 | 0.425 | 0.379
CGATGGGCCCT | -0.936 | -1.43 | -0.601 | -0.968 | -0.798 | -0.95 | -0.85 | -1.73 | -0.583
GAAGACCTCCT | -0.649 | -2.61 | -0.857 | -0.905 | -0.909 | -1.23 | -0.869 | -1.61 | -0.944
AAAGGATCCCT | -0.446 | -0.455 | -0.198 | -0.582 | -0.469 | -0.388 | -0.424 | -0.748 | -0.634
CAGTTGACCCT | -0.398 | -0.922 | -0.533 | -0.555 | -0.554 | -0.526 | -0.777 | -1.18 | -0.639
AAGAGTACCCT | -0.409 | 0.828 | 0.248 | 0.398 | 0.224 | 0.66 | 0.374 | 0.116 | 0.104
GGAAGTTTCCC | 2.98 | 0.874 | 1.24 | 1.47 | 1.22 | 0.959 | 1.03 | 1.36 | 1.15
CAATGACCCCC | -0.602 | 0.342 | 0.0634 | 0.0857 | 0.113 | 0.27 | 0.286 | -0.0621 | -0.0557

From paper PMC3218832
